# The full list was thinned out, with the strongest signals kept by preference.
# B1: HBHA-Rv (Mycobacterium tuberculosum), P0A5P6 (protein)
# chain: MAENSNIDDIKAPLLAALGAADLALATVNELITNLRERAEETRTDTRSRVEESRARLTKLQEDLPEQLTELREKFTAEELRKAAEGYLEAATSRYNELVERGEAALERLRSQQSFEEVSARAEGYVDQAVELTQEALGTVASQTRAVGERAAKLVGIELPKKAAPAKKAAPAKKAAPAKKAAAKKAPAKKAAAKKVTQK
# How the values were obtained:
# Assay in all cases: glycan array binding signal (z-score within array); higher = stronger binding
# Details in all cases: glycan notation: IUPAC condensed, linker removed
# [1] = target: Gal3S6S(b1-4)GlcNAc6S
# Summary of the method: (§1)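 Glycan array binding is given as a within-array Z-score, which can be read as non-binding when negative. The arrays, 3228 of them, came from the Consortium for Functional Glycomics database and were retained only where the protein sequence was available. Z-scores were averaged across arrays of the same protein sequence at different concentrations or buffers and across linkers.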
# [2] = target: Gal6S(b1-4)Glc
# Summary of the method: as §1
# [3] = target: Gal6S(b1-4)GlcNAc6S
# Summary of the method: as §1
# [4] = target: Glc(b1-6)Glc
# Summary of the method: as §1
# [5] = target: GlcNAc(b1-2)[GlcNAc(b1-6)]Man(a1-6)[GlcNAc(b1-4)][GlcNAc(b1-2)Man(a1-3)]Man(b1-4)GlcNAc(b1-4)GlcNAc
# Summary of the method: as §1
# [6] = target: GlcNAc(b1-3)Gal(b1-4)GlcNAc(b1-2)Man(a1-3)[GlcNAc(b1-3)Gal(b1-4)GlcNAc(b1-2)Man(a1-6)]Man(b1-4)GlcNAc(b1-4)GlcNAc
# Summary of the method: as §1
# [7] = target: GlcNAc(b1-3)Gal(b1-4)GlcNAc(b1-2)Man(a1-3)[GlcNAc(b1-3)Gal(b1-4)GlcNAc(b1-2)Man(a1-6)]Man(b1-4)GlcNAc(b1-4)[Fuc(a1-6)]GlcNAc
# Summary of the method: as §1
# [8] = target: GlcNAc(b1-3)Gal(b1-4)GlcNAc(b1-3)Gal(b1-4)GlcNAc(b1-3)Gal(b1-4)GlcNAc(b1-2)Man(a1-3)[GlcNAc(b1-3)Gal(b1-4)GlcNAc(b1-3)Gal(b1-4)GlcNAc(b1-3)Gal(b1-4)GlcNAc(b1-2)Man(a1-6)]Man(b1-4)GlcNAc(b1-4)[Fuc(a1-6)]GlcNAc
# Summary of the method: as §1
# [9] = target: GlcNAc(b1-3)Gal(b1-4)GlcNAc(b1-3)Gal(b1-4)GlcNAc(b1-3)Gal(b1-4)GlcNAc(b1-2)[GlcNAc(b1-3)Gal(b1-4)GlcNAc(b1-3)Gal(b1-4)GlcNAc(b1-3)Gal(b1-4)GlcNAc(b1-6)]Man(a1-6)[GlcNAc(b1-3)Gal(b1-4)GlcNAc(b1-3)Gal(b1-4)GlcNAc(b1-3)Gal(b1-4)GlcNAc(b1-2)Man(a1-3)]Man(b1-4)GlcNAc(b1-4)[Fuc(a1-6)]GlcNAc
# Summary of the method: as §1
# [10] = target: GlcNAc(b1-4)GlcNAc
# Summary of the method: as §1
# [11] = target: GlcNAc(b1-4)GlcNAc(b1-4)GlcNAc(b1-4)GlcNAc(b1-4)GlcNAc
# Summary of the method: as §1
# [12] = target: GlcNAc(b1-4)GlcNAc(b1-4)GlcNAc(b1-4)GlcNAc(b1-4)GlcNAc(b1-4)GlcNAc
# Summary of the method: as §1
# [13] = target: Kdn(a2-3)Gal(b1-4)[Fuc(a1-3)]GlcNAc
# Summary of the method: as §1
# [14] = target: Man(a1-2)Man(a1-3)[Man(a1-2)Man(a1-6)]Man(a1-6)[Man(a1-2)Man(a1-2)Man(a1-3)]Man(b1-4)GlcNAc(b1-4)GlcNAc
# Summary of the method: as §1
# [15] = target: Man(a1-2)Man(a1-6)[Man(a1-3)]Man(a1-6)[Man(a1-2)Man(a1-2)Man(a1-3)]Man(b1-4)GlcNAc(b1-4)GlcNAc
# Summary of the method: as §1
# [16] = target: Neu5Ac(a2-3)Gal(b1-3)GalNAc
# Summary of the method: as §1
# [17] = target: Neu5Ac(a2-3)Gal(b1-3)GlcNAc(b1-2)Man(a1-3)[Neu5Ac(a2-3)Gal(b1-3)GlcNAc(b1-2)Man(a1-6)]Man(b1-4)GlcNAc(b1-4)GlcNAc
# Summary of the method: as §1
# [18] = target: Neu5Ac(a2-3)Gal(b1-4)GlcNAc(b1-2)Man
# Summary of the method: as §1
# [19] = target: Neu5Ac(a2-3)Gal(b1-4)GlcNAc(b1-2)Man(a1-3)[Neu5Ac(a2-3)Gal(b1-4)GlcNAc(b1-2)Man(a1-6)]Man(b1-4)GlcNAc(b1-4)[Fuc(a1-6)]GlcNAc
# Summary of the method: as §1
# [20] = target: Neu5Ac(a2-3)Gal(b1-4)GlcNAc(b1-3)Gal(b1-4)GlcNAc(b1-2)Man(a1-3)[Neu5Ac(a2-3)Gal(b1-4)GlcNAc(b1-3)Gal(b1-4)GlcNAc(b1-2)Man(a1-6)]Man(b1-4)GlcNAc(b1-4)GlcNAc
# Summary of the method: as §1
# [21] = target: Neu5Ac(a2-3)Gal(b1-4)GlcNAc(b1-6)[Gal(b1-3)]GalNAc
# Summary of the method: as §1
# [22] = target: Neu5Ac(a2-3)Gal(b1-4)[Fuc(a1-3)]GlcNAc
# Summary of the method: as §1
# [23] = target: Neu5Ac(a2-3)Gal6S(b1-4)[Fuc(a1-3)]GlcNAc
# Summary of the method: as §1
# [24] = target: Neu5Ac(a2-6)Gal(b1-4)GlcNAc(b1-2)Man(a1-3)[Gal(b1-4)GlcNAc(b1-2)Man(a1-6)]Man(b1-4)GlcNAc(b1-4)GlcNAc
# Summary of the method: as §1
# [25] = target: Neu5Ac(a2-6)Gal(b1-4)GlcNAc(b1-2)Man(a1-3)[Neu5Ac(a2-3)Gal(b1-4)GlcNAc(b1-2)Man(a1-6)]Man(b1-4)GlcNAc(b1-4)GlcNAc
# Summary of the method: as §1
# [26] = target: Neu5Ac(a2-6)Gal(b1-4)GlcNAc(b1-2)Man(a1-6)[Man(a1-3)]Man(b1-4)GlcNAc(b1-4)GlcNAc
# Summary of the method: as §1
# [27] = target: Neu5Ac(a2-6)Gal(b1-4)GlcNAc(b1-3)Gal(b1-4)GlcNAc(b1-3)GalNAc
# Summary of the method: as §1
# [28] = target: Neu5Ac(a2-8)Neu5Ac(a2-3)[Gal(b1-3)GalNAc(b1-4)]Gal(b1-4)Glc
# Summary of the method: as §1
binder,measurement,setting,value
B1,glycan array binding signal (z-score),[1],1.29
same,glycan array binding signal (z-score),[2],1.36
same,glycan array binding signal (z-score),[3],0.203
same,glycan array binding signal (z-score),[4],0.495
same,glycan array binding signal (z-score),[5],-0.415
same,glycan array binding signal (z-score),[6],-0.423
same,glycan array binding signal (z-score),[7],-0.332
same,glycan array binding signal (z-score),[8],-0.455
same,glycan array binding signal (z-score),[9],-0.347
same,glycan array binding signal (z-score),[10],-0.292
same,glycan array binding signal (z-score),[11],4.22
same,glycan array binding signal (z-score),[12],3.44
same,glycan array binding signal (z-score),[13],-0.371
same,glycan array binding signal (z-score),[14],-0.264
same,glycan array binding signal (z-score),[15],1.09
same,glycan array binding signal (z-score),[16],1.62
same,glycan array binding signal (z-score),[17],-0.163
same,glycan array binding signal (z-score),[18],-0.023
same,glycan array binding signal (z-score),[19],-0.174
same,glycan array binding signal (z-score),[20],-0.297
same,glycan array binding signal (z-score),[21],-0.331
same,glycan array binding signal (z-score),[22],-0.199
same,glycan array binding signal (z-score),[23],0.273
same,glycan array binding signal (z-score),[24],-0.354
same,glycan array binding signal (z-score),[25],-0.42
same,glycan array binding signal (z-score),[26],-0.302
same,glycan array binding signal (z-score),[27],-0.379
same,glycan array binding signal (z-score),[28],1.55
